AGP1 TOR yeast = yeast TOR pathway AGP1-GFP modulation | S. cerevisiae AGP1-GFP multiplex flow cytometry, 3 h; GFP as percent of DMSO wells | GFP response vs DMSO, % at 10 µM | 0.02% of 320,000 active | AID 2066;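 active = GFP response relative to DMSO above a set limit, near screen average plus 3 SD, cut at about 150% in these data; inconclusive = fewer than 70 cells counted for the yeast strain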;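 note: median GFP channel fluorescence of the gated AGP1 strain per well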
VLA-4 inh = inhibition in a human VLA-4 binding assay. inhibition, % (about 7 µM as worked out from the volumes in the protocol). VLA-4 expressing cells, ligand binding flow cytometry. 0.2% of 330,000 active. P13612; in the data active = inhibition above about 50%
Target sequence (P13612 whole entry, looked up): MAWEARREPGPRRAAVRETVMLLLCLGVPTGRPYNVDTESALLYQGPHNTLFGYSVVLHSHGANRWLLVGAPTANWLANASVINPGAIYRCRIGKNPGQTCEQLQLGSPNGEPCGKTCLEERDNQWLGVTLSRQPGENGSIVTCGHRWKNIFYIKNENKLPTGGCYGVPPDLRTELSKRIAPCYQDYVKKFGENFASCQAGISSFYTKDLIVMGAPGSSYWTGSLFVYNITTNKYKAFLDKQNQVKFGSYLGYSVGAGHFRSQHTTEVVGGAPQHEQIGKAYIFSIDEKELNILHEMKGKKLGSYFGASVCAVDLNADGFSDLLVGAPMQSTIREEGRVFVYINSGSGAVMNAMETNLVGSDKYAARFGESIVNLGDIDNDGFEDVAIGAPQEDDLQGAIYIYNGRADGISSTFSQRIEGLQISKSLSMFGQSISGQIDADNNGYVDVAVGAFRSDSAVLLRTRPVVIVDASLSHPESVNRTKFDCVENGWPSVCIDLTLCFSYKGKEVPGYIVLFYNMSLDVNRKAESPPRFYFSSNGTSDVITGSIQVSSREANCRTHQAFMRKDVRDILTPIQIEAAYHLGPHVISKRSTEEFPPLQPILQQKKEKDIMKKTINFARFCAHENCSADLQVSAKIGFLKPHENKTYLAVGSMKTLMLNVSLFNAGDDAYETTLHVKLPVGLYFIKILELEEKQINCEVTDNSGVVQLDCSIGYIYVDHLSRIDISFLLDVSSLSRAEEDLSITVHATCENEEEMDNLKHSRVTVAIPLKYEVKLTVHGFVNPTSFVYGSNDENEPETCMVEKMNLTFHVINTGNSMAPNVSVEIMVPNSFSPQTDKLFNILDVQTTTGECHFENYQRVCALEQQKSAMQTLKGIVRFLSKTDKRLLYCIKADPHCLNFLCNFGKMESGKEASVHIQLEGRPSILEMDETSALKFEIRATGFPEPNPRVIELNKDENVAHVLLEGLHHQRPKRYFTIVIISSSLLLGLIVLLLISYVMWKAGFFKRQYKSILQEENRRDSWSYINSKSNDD
LAP4-GFP MLPCN = yeast TOR pathway LAP4-GFP modulation | S. cerevisiae LAP4-GFP multiplex, flow cytometry GFP, 3 h; median GFP as percent of DMSO wells | GFP response vs DMSO, % at 10 µM | 0.34% of 320,000 active;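 active = GFP response vs DMSO above a set limit, about the screen mean plus 3 SD, cut at about 150% in these data; inconclusive = under 70 cell events counted for the yeast strain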
CIT2 TOR yeast = alters CIT2-GFP fluorescence in TOR pathway yeast screen | S. cerevisiae CIT2-GFP strain, flow cytometry, 3 h; 100 means same as DMSO wells | GFP response vs DMSO, % at 10 µM | 0.065% of 320,000 active;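 active = GFP response relative to DMSO above a set limit, near the screen mean plus 3 SD, cut at about 150% in these data; inconclusive = Fewer than 70 cells measured for a yeast strain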;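 note: ratio of well median GFP fluorescence to mean of DMSO wells on the plate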
MEP2-GFP yeast = alters MEP2-GFP fluorescence in TOR pathway yeast screen; S. cerevisiae MEP2-GFP strain, flow cytometry GFP, 3 h; 100% = DMSO control level; 0.51% of 330,000 active; AID 2016; GFP response vs DMSO, % at 10 µM;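 active = GFP response versus DMSO above a set limit, roughly screen mean plus 3 SD, cut at about 180% in these data; inconclusive = fewer than 70 cells counted for a yeast strain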;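 note: median GFP fluorescence of the barcode-gated MEP2-GFP cells per well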
RPL19A TOR yeast = alters RPL19A-GFP fluorescence in TOR pathway yeast screen; S. cerevisiae RPL19A-GFP strain, flow cytometry, 3 h; hits give low values; 0.3% of 330,000 active; percent response vs DMSO, % at 10 µM;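 active = percent response vs DMSO below 50%; inconclusive = fewer than 70 events counted for the yeast strain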;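 note: median channel GFP fluorescence of the barcoded RPL19A-GFP strain; ratio of sample median GFP to plate DMSO average so 100% = DMSO; lower means less RPL19A-GFP as with rapamycin TOR inhibition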
The depositor's hits bear a star; i = inactive; ? = inconclusive; / = no result given; + = active, no number; [ ] = remark or other dose. Most compounds without a hit are left out; they make up all but 1.1% or so of the library.

SMILES | AGP1 TOR yeast | VLA-4 inh | LAP4-GFP MLPCN | CIT2 TOR yeast | MEP2-GFP yeast | RPL19A TOR yeast
Cc1cc(C)cc(Nc2ccc(C(=O)O)cc2N)c1 | 103.8 | 11.9 | 88.8 | ? | 208.7*[may fluoresce violet] | 95.5
CC1(C)CC(=O)C2=C(C1)Oc1ncn(CCCn3ccnc3)c(=N)c1C2c1ccccc1 (configuration not stated) | 113.2 | -9.6 | 108.7 | 108.0 | 112.9 | 111.2
C=CCN(Cc1ccco1)S(=O)(=O)c1ccc(Cl)cc1 | 116.1 | -1.4 | 102.1 | 155.6*[may fluoresce green] | 110.7 | 88.8
CCOc1ccc(C(=S)N2CCCC2)c(OCC)c1 | 102.4 | -13.6 | 100.8 | 102.5 | 106.7 | 98.9
CCc1ccc(NC(=O)c2noc3c2CCc2ccccc2-3)cc1 | ? | -5.0 | 106.1 | ? | 237.1*[may fluoresce violet] | 12.7*[may fluoresce violet]
CCCc1cc(=O)oc2cc(C)cc(OC(C)C(=O)NCCCn3ccnc3)c12 (configuration not stated) | 104.4 | 7.8 | 91.5 | 110.9 | 102.1 | 99.2
COc1ccccc1CNC(=O)CNC(=O)[C@@H]1Cc2ccccc2CN1 | 16.0 | 2.6 | 81.3 | ? | 127.1 | 30.7*[may fluoresce violet]
CCNC(=O)CP(=O)(c1ccccc1)c1ccccc1 | 101.1 | -7.5 | 94.0 | 101.3 | 101.7 | 99.0
COc1ccc(-n2nc(C(=O)NCC(=O)N3CCCC3)c3ccccc3c2=O)cc1Cl | ? | -6.2 | 80.7 | ? | 269.7*[may fluoresce violet] | 55.8
Cn1cc(/C=C/c2cc[n+](C)cc2)c2cc(Cl)ccc21 | 70.2 | i | 93.3 | 114.7 | 148.8 | 93.2
Cc1ccc(C)c(CSC2=NN3CCCC(=O)N=C3S2)c1 | 94.0 | 11.7 | 112.6 | 89.0 | 118.7 | 72.3
Cc1ccc(/C=C/C(=O)NC2CCCCCCC2)o1 | 84.6 | -3.8 | 169.5* | 86.8 | 82.0 | 100.9
O=C(O)C1CC=CCC1C(=O)N1CCN(c2nc(-c3ccccc3Cl)c3cc(Br)ccc3n2)CC1 (configuration not stated) | 13.5 | 2.6 | 97.3 | ? | 191.9*[may fluoresce violet] | 75.3
COc1cccc(NC(=O)CCC2CCN(C(=O)c3scnc3C)CC2)c1 | 91.3 | -4.5 | 86.7 | 104.5 | 96.6 | 95.7
O=C(c1cccc(S(=O)(=O)Nc2ccc(Br)cc2)c1)N1CCCC1 | 95.1 | 1.9 | 95.5 | 93.0 | 94.2 | 91.1
COc1ccc2nc(N3CCCC(C(=O)NCCc4ccc(OC)c(OC)c4)C3)sc2c1 (configuration not stated) | 104.5 | 12.9 | 99.5 | 103.4 | 92.3 | 99.2
CCn1nnnc1NC(=O)c1cc(Cl)c(OC)c(Cl)c1 | 98.8 | 51.9* | 101.5 | 105.5 | 99.7 | 112.0
Cn1c(=O)c2c(ncn2CC(=O)Nc2nc(-c3ccccc3Cl)cs2)n(C)c1=O | ? | 3.8 | 69.0 | ? | 209.9*[may fluoresce violet] | 13.4*[may fluoresce violet]
CC1C2=C(CC(C)(C)CC2=O)NC2=C1C(=O)CC(C)(C)C2 | 23.3 | 1.4 | 109.5 | ? | 87.8 | 43.4*[may fluoresce violet]
COc1cccc(C(C(=O)NCC2CCCO2)N(C(=O)Cn2nnc3ccccc32)c2ccc(NC(C)=O)cc2)c1 (configuration not stated) | ? | -6.5 | 78.3 | ? | 204.4*[may fluoresce violet] | 53.5
CC(C)C(=O)N1CCN(c2ccccc2NC(=O)c2ccc(Br)o2)CC1 | 103.9 | 5.4 | 97.2 | 107.6 | 96.7 | 102.6
COc1ccccc1N1CCN(C(=O)CSc2nc3ccccc3o2)CC1 | 100.7 | -10.6 | 106.9 | 105.4 | 107.4 | 99.8
C=CCn1c(SCC(=O)Nc2ccc(F)cc2)nnc1-c1cnccn1 | 105.3 | 9.2 | 99.3 | 113.6 | 109.8 | 108.5
COCCCC1CCN(Cc2nc(Cc3ccccc3Cl)no2)CC1 | 103.9 | 22.4 | 89.6 | 110.4 | 104.0 | 101.2
O=C1CC(c2ccccc2)c2cc(O)ccc2O1 (configuration not stated) | 101.4 | 0.0 | 100.6 | 108.2 | 103.1 | 103.9
SMILES | AGP1 TOR yeast | VLA-4 inh | LAP4-GFP MLPCN | CIT2 TOR yeast | MEP2-GFP yeast | RPL19A TOR yeast
O=C(NC1CCCCC1)c1ccc(N2CCCC2=O)cc1 | ? | 2.5 | 91.0 | / | 321.6*[may fluoresce violet] | 30.4*[may fluoresce violet]
O=C(COC(=O)c1cc(S(=O)(=O)N2CCOCC2)ccc1Cl)NCc1ccccc1 | 104.5 | 5.8 | 97.4 | 110.6 | 107.0 | 102.7
NC(=O)C1CCCc2c1n(Cc1ccccc1)c1ccccc21 (configuration not stated) | 100.8 | -0.1 | 98.3 | 104.2 | 113.8 | 108.2
Cc1nc2c(-c3ccc(F)cc3)cnn2c(N)c1-c1ccccc1 | 55.6 | -1.4 | 165.3* | 72.1 | 111.5 | 90.0
O=[N+]([O-])/C=C\c1ccc(N2CCOCC2)cc1 | 95.3 | 20.5 | 123.9 | 92.7 | 90.0 | 91.9
Fc1ccc(C2CC(c3ccccc3)n3ncnc3N2)cc1 (configuration not stated) | 160.9* | 11.0 | 181.5* | 123.1 | 173.9 | 96.9
Cc1c(S(=O)(=O)N2CCCC(C)C2)c(=O)n(C)c(=O)n1C (configuration not stated) | 105.3 | 6.8 | 106.9 | 103.0 | 110.4 | 101.0
CC(C)C[C@H](NC(=O)OC(C)(C)C)C(=O)N1CCC(C(=O)O)CC1 | ? | -2.3 | 84.4 | ? | 370.6*[may fluoresce violet] | 41.7*[may fluoresce violet]
CCN1CCN(C(=O)C2CCN(c3nnc(C)c4c(C)n(-c5ccc(C)cc5)nc34)CC2)CC1 | 96.9 | 4.9 | 142.7 | 155.6* | 140.4 | 106.8
COC(=O)C1=C(C)NC(C)=C(C(=O)OC)C1c1ccc(OC(=O)c2oc3ccccc3c2C)c(OC)c1 | 99.7 | -3.4 | 114.6 | 156.9* | 155.7 | 106.2
COc1ccc(/C=C/C(=O)C2CC2)cc1COc1c(C)cccc1C | ? | -1.4 | 115.1 | ? | 91.8 | 41.6*[may fluoresce violet]
Cc1ccc2c(c1)CCCN2C(=O)CCc1nc2ccccc2c(=O)[nH]1 | 93.8 | 2.3 | 101.1 | 96.7 | 97.8 | 95.9
CCOc1ccc(CNS(=O)(=O)c2ccc3c(c2)CC(=O)N3C)cc1 | ? | 0.6 | 72.5 | ? | 169.9 | 17.5*[may fluoresce violet]
COc1cc(NC(=O)C2CCCCC2)c(OC)cc1NC(=O)CN1CCCCC1 | ? | 4.9 | 83.6 | ? | 249.4*[may fluoresce violet] | 57.7
Cc1cccn2c(=O)c3cc(C(=O)NCC4CCCO4)c(=N)n(CCN4CCOCC4)c3nc12 (configuration not stated) | ? | 6.0 | 91.4 | ? | 605.4*[may fluoresce violet] | 48.7*[may fluoresce violet]
CCCCOc1ccc(C(=O)NCC(=O)N2CC(C)CC(C)C2)cc1 (configuration not stated) | 93.5 | 6.5 | 96.2 | 90.8 | 93.0 | 95.2
Cc1ccc(S(=O)(=O)N2CCC(C(=O)NN3CCCCC3)CC2)cc1 | 87.8 | 2.5 | 91.6 | 86.0 | 88.2 | 89.5
Cc1ccc(S(=O)(=O)NCCC(=O)NCc2cccnc2)cc1 | 98.8 | 6.1 | 103.9 | 96.9 | 96.7 | 99.6
CCC(C)NCCCOc1cc(Cl)ccc1Cl (configuration not stated) | / | 0.9 | 123.6 | ? | 609.1*[may fluoresce violet] | 42.0*[may fluoresce violet]
Cn1c(SCC(=O)Nc2sccc2C#N)nnc1C1CC1 | 108.6 | 2.0 | 108.8 | 99.0 | 114.2 | 100.1
